Laboratory results as given in PubChem BioAssay.
Calls of active or inactive are those of the source.

Experiment: E. coli acrAB mutant growth effects, primary screen, E. coli filamentation inducers, strain DRC39, OD650, 24 h (AID 1178);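 note: growth measured as culture turbidity by optical density at 650 nm; test concentration not given here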
Conditions: higher = more signal, called active from +8 up or from −8 down

z-score, inactive:
[N-]=[N+]=NCc1ccccc1C[C@@]1(C(=O)N2CCOCC2)N=C(c2ccc(OCCCO)cc2)O[C@@H]1c1ccccc1 0.834
COC(=O)C(CC#Cc1ccc2c(c1)[C@]1(C(=O)N2)[C@H](C(=O)N2CCN(c3ncccn3)CC2)[C@H]2C(=O)O[C@H](c3ccccc3)[C@H](c3ccccc3)N2[C@@H]1c1ccc(OCCO)cc1)C(=O)OC 0.475
[N-]=[N+]=Nc1ccccc1[C@@H]1OC(c2ccc(OCCCO)cc2)=N[C@]1(Cc1ccccc1)C(=O)NCC(O)CO (some centres not stated) 2.24
CCCC[C@@H]1C[C@H]1[C@@H](NC(=O)c1cccs1)c1ccc(C(F)(F)F)cc1 -0.82
COC(=O)[C@@]1(Cc2ccc(OC)cc2)[C@H]2c3cc(C(=O)N(C)C)n(CCO)c3C[C@H]2CN1C(=O)c1ccccc1 -0.748
CCOC(=O)C[C@H]1[C@H](OC(=O)Cc2ccc3c(c2)OCO3)[C@@H](NC(=O)CC(C)C)c2cc(OCCCO)ccc2N1C(=O)Cc1ccc(OC)cc1 0.287
O=C1NC(=O)C2C1C=CC(C(O)c1ccco1)N2Nc1ccccn1 (configuration not stated) -0.457

Experiment: E. coli acrAB mutant growth effects, primary screen, E. coli filamentation inducers, strain DRC39, OD650, 48 h (AID 1179);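 note: screen aims at cell division blockers that make cells filament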
Conditions: E. coli DRC39 delta-acrAB growth, higher = more signal, called active from +8 up or from −8 down

z-score, inactive:
O=C1OCCC=C[C@H]2OC34C=CCN(Cn5nnc6ccccc65)C(=O)[C@H]3N(CCCCCCO)C(=O)[C@@H]4C12 (some centres not stated) 0.703
O=C1C[C@@](C(=O)NCCN2CCOCC2)(c2ccc([N+](=O)[O-])cc2)[C@@H](c2ccc(CO)cc2I)N1C1CCCCC1 0.356
NC(=O)N1C(=O)C2C(C1=O)C1C=C(CCCO)C2C(c2cccs2)N1Cc1cccc(OC(F)(F)F)c1 (configuration not stated) -0.692
C=C(/C(=C/C[C@H](OC(C)=O)c1ccccc1OCCO)c1cc(C(=O)OC)ccc1OC)C(C)C -0.216
CCCC[C@@H](O)C1=C(COc2ccccc2)C[C@H]2C(=O)N(C)C(=O)[C@H]2[C@H]1CO 1.41
O=C1NC(=O)C2C1C=CC(C(O)c1cccc3ccccc13)N2Nc1ccc(Cl)cc1Cl (configuration not stated) -0.726
COc1ccc(-c2cc3c(c(CCc4ccccc4)n2)[Si](C(C)C)(C(C)C)OC3)cn1 0.469
COC(=O)[C@@]1(Cc2ccc(F)cc2)[C@H]2c3cc(C(=O)N4CCCC4)n(CCc4ccc(O)c(O)c4)c3C[C@H]2CN1C(=O)c1ccccc1 -0.177
CC1=C[C@@]2(CO)C(=O)[C@]3(CO3)[C@@H]1[C@H]1[C@]2(C)C=C(CO)C(=O)[C@]12CO2 0.655
O=C(NCC(F)(F)F)[C@@H]1c2ccccc2C(=O)N(Cc2ccc(OC(F)(F)F)cc2)[C@H]1c1ccc(CO)cc1 0.632
COC(=O)Cn1c(C(=O)N(C)C)cc2c1C[C@H]1CN(C(=O)c3ccccc3)[C@@](Cc3ccc(F)cc3)(C(=O)OC)[C@@H]21 -0.582
COc1ccc([Si](C)(C)[C@H]2[C@H](CC(=O)N(CCO)Cc3ccccc3)O[C@@]3(C(=O)N(Cc4cccc(N5CCOC5=O)c4)c4ccccc43)[C@@H]2C)cc1 -0.639
COCCCNC(=O)[C@]1(CCS(=O)(=O)c2ccccc2)N=C(c2ccc(OCCCO)cc2)O[C@@H]1c1ccccc1CN=[N+]=[N-] 0.748
[N-]=[N+]=Nc1ccccc1C[C@]1(C(N)=O)N=C(c2ccc(OCCCO)cc2)O[C@H]1c1ccccc1N=[N+]=[N-] -0.142
C#CCN([C@@H](Cc1ccc(O)cc1)C(=O)OC)[C@@H](/C=C/C1CC1)[C@H](O)Cc1ccccc1 -0.737
CN(C)c1ccc(C(O)C2C=CC3C(=O)N(c4ccccc4)C(=O)C3N2Nc2ccc([N+](=O)[O-])cc2)cc1 (configuration not stated) -0.914
NCCCCCCNC(=O)[C@@H]1C[C@@H]2C(=O)N[C@@H](CCCCN)C(=O)N2[C@@H]1c1cccc(OCCO)c1 0.756
CCOC(=O)C1=CC[C@@H](c2ccc(OCc3ccccc3)c(OC)c2)N(S(=O)(=O)c2ccc(C)cc2)[C@H]1c1ccc(SC)cc1 -0.361
COC(=O)[C@@]1(Cc2ccccc2)[C@H]2c3cc(C(=O)N(C)C)n(Cc4c(CO)[nH]cc(C)c4=O)c3C[C@H]2CN1C(=O)c1ccccc1 0.0568
CN1C(=O)C2C=CC(C(O)COCc3ccccc3)N(N(c3ccccc3)c3ccccc3)C2C1=O (configuration not stated) 0.0087
CCC[C@@H]1C[C@@]1(CCC)[C@@H](NC(=O)OCc1ccccc1)c1ccc(-c2ccccc2)cc1 0.492
COCCOC(=O)N1C(=O)[C@@]2(c3cc(C#CC4=CCCCC4)ccc31)[C@H](c1ccc(OCCO)cc1)N1[C@H](c3ccccc3)[C@H](c3ccccc3)OC(=O)[C@H]1[C@@H]2C(=O)NC[C@H](O)c1ccccc1 -0.16
C=C(CCCC)/C(=C/C[C@@H](OC(=O)c1ccncc1)c1ccccc1OCCO)c1cnc2ccccc2c1 -0.514
CC1CC/C=C\[C@H]2OC34C=CCN(C(C)C)C(=O)[C@H]3N(CCCCCCO)C(=O)[C@@H]4C2C(=O)O1 (some centres not stated) 0.864
O=C1C2C=CC(C(O)c3ccc(Br)cc3)N(Nc3ccccc3F)C2C(=O)N1c1ccccc1 (configuration not stated) 2.06
COC(=O)[C@@]1(Cc2ccc(OC)cc2)[C@H]2c3cc(C(=O)N4CCCC4)n(Cc4cccc5ccccc45)c3C[C@H]2CN1C(=O)c1ccccc1 0.277
CCOC(=O)C1CCCCN1 (configuration not stated) -0.0724
COc1ccc([Si](C)(C)[C@H]2[C@H](CCn3cc([C@H](O)c4ccccc4)nn3)O[C@@]3(C(=O)N(Cc4ccc(N5C(=O)c6cccc7cccc5c67)cc4)c4ccccc43)[C@@H]2C)cc1 1.45
[N-]=[N+]=NCc1ccccc1C[C@@]1(C(=O)N2CCOCC2)N=C(c2ccc(OCCCO)cc2)O[C@@H]1c1ccccc1 -0.274
COC(=O)C(CC#Cc1ccc2c(c1)[C@]1(C(=O)N2)[C@H](C(=O)N2CCN(c3ncccn3)CC2)[C@H]2C(=O)O[C@H](c3ccccc3)[C@H](c3ccccc3)N2[C@@H]1c1ccc(OCCO)cc1)C(=O)OC 1.05
[N-]=[N+]=Nc1ccccc1[C@@H]1OC(c2ccc(OCCCO)cc2)=N[C@]1(Cc1ccccc1)C(=O)NCC(O)CO (some centres not stated) 0.783
CCCC[C@@H]1C[C@H]1[C@@H](NC(=O)c1cccs1)c1ccc(C(F)(F)F)cc1 -0.734
COC(=O)[C@@]1(Cc2ccc(OC)cc2)[C@H]2c3cc(C(=O)N(C)C)n(CCO)c3C[C@H]2CN1C(=O)c1ccccc1 -0.173
CCOC(=O)C[C@H]1[C@H](OC(=O)Cc2ccc3c(c2)OCO3)[C@@H](NC(=O)CC(C)C)c2cc(OCCCO)ccc2N1C(=O)Cc1ccc(OC)cc1 0.629
O=C1NC(=O)C2C1C=CC(C(O)c1ccco1)N2Nc1ccccn1 (configuration not stated) -0.21
